Results taken from the supplement of paper PMC6555819.

System: PPARg:RXRa IVT, anti-PPARg (NR concentration 270 nM, RXRa partner concentration 90 nM)
Test: PBM binding z-score (relative to random genomic background probes); higher = stronger binding; sequences stand for … in GC…GCGATTGACAGCGTAGAATGAAGG
Method in brief: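 The probes on custom Agilent 4×180K protein-binding microarrays were double-stranded, with 34-nt variable regions bearing direct-repeat seeds, single-nucleotide variants, half-site ablations and random human genomic background sequences. Incubation lasted 1 h with ligand-free nuclear receptor dimers in PBS pH 7.4, 2% milk, 0.02% Triton X-100, 1 mM DTT, 0.2 mg/mL BSA and 0.4 mg/ml salmon testes DNA. Antibodies against each partner (one per run) detected bound dimers, and fluorescence scans were regression-normalized. Binding z-scores take the random background probes as reference.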

| Sequence | PBM binding z-score |
| --- | --- |
| CTACCAAGGTGAACAAGGTCGTTGACTACTATTC | 2.84 |
| GCTAGCTGGTCAGTAAAAGGTCACACACCGGTCG | 2.35 |
| AGTCAAAGTTCACTAGGTAACGTCAGATTCAGCT | 4.95 |
| CTCGAAAGGTAGGTTGAGGTGAGTATACGGATAA | 0.611 |
| TCATATAGGTAAATGCGAGGTGAAAGTCCGATCT | 3.06 |
| TAGCCTAGGGCATTGGGCCAGTATAGTACGCATC | 1.87 |
| ATCTCTAGGTAAAGTTCAGTAAAAGATCGATAGA | 2.45 |
| CAGCCTAGGTCAGGGCTAGTATAGGAGGAACGTT | 1.55 |
| CAGACTAGGTCAGGGCCAGTATAGGAGGAACGTT | 6.11 |
| CCTCGGAGGACAGAAGGTCAGAGTTGTCCGCTTT | 0.171 |
| CTCGAAAGGTCGGTTGAGGTGAGTATCCGGATAA | 0.893 |
| ATCGAAAGGTCGAGGTGAGTATAGAGAAAGGGAA | 2.38 |
| AATACAGGGTCATCGTAGGCCAAAGTACGCACAG | 4.06 |
| CGTCCAAGCTCAATGCTAGGTCAGTGAAAGCATT | 0.0626 |
| ATCTCTAGGTAAAGATAGTTCAGTGACTGCAAAT | 1.52 |
| TCTATTAGTTGAAGGGCAACCGGCGAGTCCGTTT | 0.473 |
| CTCGAAACGTCGGTTGAGGTGAGTATACGGATAA | -0.061 |
| ACTAGCAGGCCAAGGGACACTCAAGATTAGTCCG | 0.462 |
| TTACCAAGGTTAAGGTCGTTGATCCCTCTGTAGA | 2.15 |
| GCTGCTAGGTCAGGTTGGACAGCTAACGGGTACG | 2.18 |
| GCTATTCGTTGAAAGGGCAACCGAATGATTCTCG | 0.413 |
| CAAACTAGGTCAAAGGTCAATGTCGAGCCAACCA | 9.22 |
